# Assay results: PubChem BioAssay AID463173 (ICCB-Longwood Screening Facility, Harvard Medical School, 2010)
# Screen size: about 52,000 compounds; about 4,300 (8.3%) were called active. Cut-off read from the data, not from the text of the source: active = survival mostly below about 52% (no sharp cut-off); inactive = mostly above about 56%. The sample as a whole holds a higher share of actives than the screen did.
# Test system: DeltatarO mutant
# Experiment: S. aureus survival, RN4220 and DeltatarO strains – OD600, teichoic acid synthesis inhibitors, primary screen (AID 463173)
# Conditions: S. aureus RN4220 wild type/DeltatarO growth, OD600, 18 h, hits give low values, screened at 18.75 µg/mL (by protocol)
row,Structure (SMILES),survival
1,Cc1cc(C)c2c(=O)cc(C(=O)Nc3sc4c(c3C(=O)NCc3cccnc3)CCCC4)oc2c1,68% (inactive)
2,CC(=O)Nc1ccc(S(=O)(=O)NC2(C(F)(F)F)C(=O)Nc3c2c(=O)[nH]c(=O)n3-c2cccc(Cl)c2)cc1 (stereo not given),84% (inactive)
3,CCc1ccc(NC(=O)CSc2ccccn2)cc1,89% (inactive)
4,Cc1ccc(Cn2c(CNC(=O)c3ccc(Cl)c([N+](=O)[O-])c3)nc3cccnc32)cc1,88% (inactive)
5,O=C(c1ccccc1F)N1c2nc(-c3ccco3)nn2C2(CCCCC2)[C@@H]2CCCC[C@@H]21,69% (inactive)
6,O=S(=O)(Nc1ccc(O)c(Sc2nc3ccccc3s2)c1)c1cc(Cl)ccc1Cl,-8% (active)
7,COc1ccc(C(=O)n2cnnc2N)cc1,103% (inactive)
8,Cc1ccc(Cn2c(CO)cnc2SCC(=O)Nc2ccc(C)c(Cl)c2)cc1,-5% (active)
9,Cc1ccc(CNC(=O)c2ccc(-c3nc(CS(=O)c4ccccc4)c(C)o3)cc2)cc1 (stereo not given),88% (inactive)
10,COc1ccc(CCCc2nnc(SCC(=O)Nc3cc(F)ccc3C)o2)cc1,64% (inactive)
11,CCOC(=O)c1c(-c2ccc(C)cc2)csc1NC(=O)c1cc(-c2ccc(C)c(F)c2)on1,55% (inactive)
12,COc1cccc(C2=CC(c3ccccc3F)n3ncc(C(=O)Nc4ccc(F)cc4)c3N2)c1 (stereo not given),72% (inactive)
13,Cc1ccc(C2Nc3ccccc3-n3c(-c4ccccc4)c4c(=O)n(C)c(=O)n(C)c4c32)cc1 (stereo not given),41% (active)
14,Cc1cc(C)cc(Oc2nc3ccccn3c(=O)c2/C=C(\C#N)c2nc3ccccc3s2)c1,60% (inactive)
15,COc1ccc(OC)c(NC(=O)c2cc3c(s2)-c2ccccc2SC3)c1,65% (inactive)
16,COc1ccc(NC(=O)C(=O)Nc2ccc3nc4n(c(=O)c3c2)CCCCC4)c(OC)c1,84% (inactive)
17,O=C(NCCSCc1ccccc1)C1CCN(S(=O)(=O)Cc2ccccc2)CC1,66% (inactive)
18,Cc1cc(NC(=O)c2cc(-c3cccc(Cl)c3)on2)nn1Cc1ccc(Cl)cc1,43% (active)
19,c1ccc(OCCn2c(COc3ccccc3)nc3ccccc32)cc1,0% (active)
20,CCOC(=O)c1c(S(=O)(=O)N2CCCC(C(=O)Nc3cc(C)ccc3OC)C2)c(C)n(C)c1C (stereo not given),75% (inactive)
21,O=C(O)c1ccc(NS(=O)(=O)c2ccc(Cl)c(C(=O)Nc3ccccc3)c2)cc1,73% (inactive)
22,CCOc1ccccc1NC(=O)Cn1ncc2c([nH]c3ccccc32)c1=O,126% (inactive)
23,CCN1Cc2cccc(C(=O)Nc3ccc(F)cc3)c2C1=O,129% (inactive)
24,Cc1c(C(=O)OC(C)C)sc(NC(=O)C2c3ccccc3Oc3ccccc32)c1C(=O)OC(C)C,80% (inactive)

row,Structure (SMILES),survival
1,Cc1nc2ccn(Cc3cccs3)c(=O)c2cc1C(=O)NCc1ccc(Br)cc1,70% (inactive)
2,COc1ccccc1NC(=O)c1c(NC(=O)c2ccccc2Cl)sc2c1CCC2,78% (inactive)
3,C=CCNCc1cccn1-c1ccccc1,76% (inactive)
4,CCOC(=O)c1c(NC(=O)c2nc(SC(C)C)ncc2Cl)sc2c1CCCC2,56% (active)
5,COC(=O)c1ccc(C(=O)Nc2ccc(-c3nc4cc(NC(=O)c5ccc(C(=O)OC)cc5)ccc4o3)cc2)cc1,60% (inactive)
6,CCOC(=O)c1cnc2cc(C(F)(F)F)ccc2c1N1CCN(c2ccc(F)cc2)CC1,57% (inactive)
7,Cc1ccn2c(Nc3c(C)cccc3C)c(-c3ccsc3)nc2c1,35% (active)
8,CCCCn1cnc2cc(NCc3ccc(OCC)cc3)ccc21,11% (active)
9,CCc1nc2c(cnn2-c2ccc(C)cc2)c(=O)n1-c1ccc(C)cc1,47% (inactive)
10,COCCNC(=O)C(=O)NCC(c1cccnc1)N1CCN(c2ccccc2)CC1 (stereo not given),54% (active)
11,COc1ccc(NC(=O)c2c(C)oc3ccc(O)c(CN4CCCC4)c23)cc1Cl,80% (inactive)
12,CCOc1ccc(NC(=O)CC2C(=O)N(c3ccc(C)cc3)C(=O)N2C2CCCCC2)cc1 (stereo not given),64% (inactive)
13,Cc1cccc(Cc2c(C)nc3nc(SCc4ccccc4C)nn3c2C)c1,95% (inactive)
14,CCOc1ccccc1NC(=O)C(=O)c1cc(C)n(-c2ccc(F)cc2)c1C,114% (inactive)
15,Cc1ccc(Cl)cc1N1CCN(C(=O)c2ccc3c(Cl)c4c(nc3c2)CCCC4)CC1,31% (active)
16,O=C1C2=C(Nc3ccccc3SC2c2c(F)cccc2Cl)c2ccccc21 (stereo not given),94% (inactive)
17,COC(=O)c1cc(NC(=O)Cn2nc(-c3ccccc3)c3c(c2=O)CCCC3)cc(C(=O)OC)c1,24% (active)
18,Cc1ccc(NC(=O)C2CCCN2S(=O)(=O)c2ccc3c(c2)n(C)c(=O)c(=O)n3C)cc1C (stereo not given),115% (inactive)
19,CCC(c1nnnn1Cc1ccccc1)N(Cc1cccs1)Cc1cc2ccc(C)cc2[nH]c1=O (stereo not given),103% (inactive)
20,COC(=O)c1ccccc1NC(=O)C1(c2cccs2)CCOCC1,83% (inactive)
21,CN(C)S(=O)(=O)c1ccc2c(c1)N(CC(=O)N1CCN(c3ccccc3F)CC1)CCS2,119% (inactive)
22,CCCn1c(SCc2nc(-c3ccccc3C)no2)nnc1-c1ccc(Cl)cc1,47% (inactive)
23,COc1ccccc1N1CCN(C(=O)c2cnn(-c3ccc(F)cc3F)c2C2CCNCC2)CC1,32% (active)
24,CC(NCc1ccc2c(c1)n(C)c(=O)n2C)c1ccccc1 (stereo not given),94% (inactive)

row,Structure (SMILES),survival
1,O=S(=O)(NCCS(=O)(=O)N1CCN(c2ccccc2)CC1)c1ccccc1,81% (inactive)
2,CCc1nc2sc3c(N4CCCCC4)ncnc3c2c2c1CCCC2,175% (inactive)
3,CCCN(CCC)S(=O)(=O)c1ccc(C(=O)N2CCC(=O)c3ccccc32)cc1,94% (inactive)
4,COc1ccccc1C(=O)Nc1c(C(=O)NC(C)(C)C)oc2ccccc12,99% (inactive)
5,Oc1cccc(-c2nc3ncccn3c2Nc2cccc(C(F)(F)F)c2)c1,62% (inactive)
6,C=CCn1c(=O)/c(=C2/Sc3ccccc3N2CC)s/c1=C1/C(=O)NN=C1C,89% (inactive)
7,CC(=O)Nc1ccc(S(=O)(=O)N2CCC(c3nnnn3-c3ccccc3)CC2)cc1,76% (inactive)
8,CCCC12CCC(C(=O)O)(CC1)CC2,83% (inactive)
9,CCOC(=O)c1cc(S(=O)(=O)NCc2ccccc2)[nH]n1,124% (inactive)
10,Cc1ccc(NC(=O)CN2C=NS(=O)(=O)c3ccccc32)c(C)c1,99% (inactive)
11,CCn1c(NCc2ccccc2)nc2ccccc21,95% (inactive)
12,O=C(Nc1cccc(C(F)(F)F)c1)c1cccs1,95% (inactive)
13,COc1cc(N2C(=O)CSC23C(=O)N(C)c2ccccc23)cc(OC)c1OC (stereo not given),66% (inactive)
14,N#CCCn1cc(CO)c(-c2ccccc2)n1,95% (inactive)
15,CCc1ccc(-n2nc(CO)c(C(=O)NC(C)c3ccc(Cl)cc3)n2)cc1 (stereo not given),58% (inactive)
16,Cc1ccc(-n2c(-c3cccc(C)c3)nc3c(cnn3-c3ccccc3)c2=O)cc1,19% (active)
17,CCOC(=O)/C(C#N)=C/c1ccc(-c2ccc(Br)cc2)o1,81% (inactive)
18,COc1ccc(OC)c2sc(N(Cc3cccnc3)C(=O)c3ccc(C(C)=O)cc3)nc12,120% (inactive)
19,CCCCNC(=O)C1CCCN(Cc2nc(-c3ccc(Cl)cc3)oc2C)C1 (stereo not given),77% (inactive)
20,O=C(COc1ccc(F)cc1)Nc1nnc(S(=O)(=O)N2CCCC2)s1,39% (active)
21,O=C(Cn1ncc2c(=O)oc3ccccc3c21)NCc1ccc(Cl)cc1,86% (inactive)
22,CN(c1ccccc1)S(=O)(=O)c1nnc(NC(=O)COc2ccccc2)s1,56% (inactive)
23,O=C(COc1cccc(Cl)c1)N1CCC(c2nc3ccccc3s2)CC1,44% (active)
24,CC(=O)N1CCC(N(Cc2ccco2)C(=O)Nc2cccc(C)c2)CC1,130% (inactive)

row,Structure (SMILES),survival
1,O=C(Cc1ccccc1)N=Nc1c(O)[nH]c2ccccc12,91% (inactive)
2,COc1ccccc1CNC(=O)CCCCn1c(=O)c2ccccc2n(Cc2ccccc2F)c1=O,93% (inactive)
3,Cc1nc(N2CCCCC2)c(C#N)c2c1COC(C)(C)C2,81% (inactive)
4,CCN(C1CCCCC1)S(=O)(=O)c1cccc(S(=O)(=O)N2CCCC2)c1,70% (inactive)
5,COc1ccc(CNC(=O)c2cnn(-c3ccc(OC)cc3)c2C2CCN(C(=O)OC(C)(C)C)CC2)cc1,74% (inactive)
6,CCn1cnc2cc(NCc3ccc(N(C)C)cc3)ccc21,72% (inactive)
7,CCC(C)(C)NC(=O)C1CCN(S(=O)(=O)c2c(C)noc2/C=C/c2ccc(C)cc2)CC1,52% (active)
8,COC(=O)c1ccc(NC(=O)C(=O)NCCc2csc3nc(-c4ccccc4F)nn23)cc1,76% (inactive)
9,Cc1cc(C)c(S(=O)(=O)Nc2cc(-c3cn4ccccc4n3)ccc2C)cc1C,56% (inactive)
10,CCOC(=O)c1nc(Nc2ccccc2OC)c2ccccc2n1,44% (active)
11,CCCSc1oc(-c2ccco2)nc1S(=O)(=O)c1ccc(Cl)cc1,51% (inactive)
12,O=C(c1ccccc1)N1CCC(O)(c2cccnc2)CC1,70% (inactive)
13,Cc1nc(N2C(=O)c3oc4ccccc4c(=O)c3C2c2cccc(OCCC(C)C)c2)sc1C (stereo not given),59% (inactive)
14,COc1ccc(Cl)cc1C(=O)Nc1sc2c(c1C(=O)OC(C)C)CCCC2,61% (inactive)
15,COc1cccc(OCCn2c(-c3ccc(Br)cc3)nc3ccccc3c2=O)c1,82% (inactive)
16,CCC1(C)CC(=O)c2c(ccc3oc(C(=O)Nc4ccc(C(C)=O)cc4)c(C)c23)O1 (stereo not given),78% (inactive)
17,COc1ccc(C2C(C#N)=C(N)Oc3cc4c(cc32)OCO4)cc1 (stereo not given),79% (inactive)
18,COc1cccc(CN(C(=O)c2ccc(C(C)(C)C)cc2)C2CCS(=O)(=O)C2)c1 (stereo not given),70% (inactive)
19,COc1ccc(NC(=O)c2cc(S(=O)(=O)N3CCOCC3)cn2C)cc1Cl,108% (inactive)
20,COc1cccc(-c2nc(S(=O)(=O)c3ccccc3)c(NCc3ccccc3)o2)c1,61% (inactive)
21,COc1cc(NC(=O)C(NS(=O)(=O)c2ccc3c(c2)CCCC(=O)N3)C(C)C)cc(OC)c1 (stereo not given),71% (inactive)
22,CCSc1ncc(Cl)c(C(=O)N(Cc2ccc(C(C)(C)C)cc2)C2CCS(=O)(=O)C2)n1 (stereo not given),42% (active)
23,CC1=C(C(=O)NCc2cccc(Br)c2)C2(CCCCC2)OC1=O,83% (inactive)
